# Activity calls are given as the source filed them. How the source made its calls: active means hit-call score of the fitted dose curve at least 0.9, where 1 is the maximum; inactive means score below 0.9.
# Assays:
# [1] = read-out: Thrombomodulin, THBD (gene 7056); experiment: BSK_CASM3C_Thrombomodulin: BioMAP Diversity Plus: CASM3C Assay for Thrombomodulin Biomarker Activity (AID 2283051); conditions: primary human coronary artery smooth muscle cells; actives raise or lower the signal;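 further: thrombomodulin protein level measured by ELISA 24 h after dosing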
# [2] = read-out: Tissue Factor, F3 (gene 2152); experiment: BSK_CASM3C_TissueFactor: BioMAP Diversity Plus: CASM3C Assay for Tissue Factor Biomarker Activity (AID 2283052); conditions: primary human coronary artery smooth muscle cells; actives raise or lower the signal;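 further: cell surface tissue factor protein level read by ELISA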
# [3] = read-out: Interferon-gamma inducible Protein 10 (IP10), CXCL10 (gene 3627); experiment: BSK_hDFCGF_IP10: BioMAP Diversity Plus: hDFCGF Assay for Interferon-gamma inducible Protein 10 (IP10) Biomarker Activity (AID 2283053); conditions: primary human foreskin fibroblasts; actives raise or lower the signal
# In short: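 IP-10 levels, quantified by ELISA, are taken from human foreskin fibroblast cultures 24 h after chemical treatment, with DMSO serving as negative control and baseline for bidirectional analysis.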
# [4] = read-out: Urokinase-type plasminogen activator receptor (uPAR), PLAUR (gene 5329); experiment: BSK_CASM3C_uPAR: BioMAP Diversity Plus: CASM3C Assay for Urokinase-type plasminogen activator receptor (uPAR) Biomarker Activity (AID 2283054); conditions: primary human coronary artery smooth muscle cells; actives raise or lower the signal;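 further: cell-surface uPAR protein level quantified by ELISA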
# [5] = read-out: Vascular cell adhesion molecule 1 (VCAM1), VCAM1 (gene 7412); experiment: BSK_CASM3C_VCAM1: BioMAP Diversity Plus: CASM3C Assay for Vascular cell adhesion molecule 1 (VCAM1) Biomarker Activity (AID 2283055); conditions: primary human coronary artery smooth muscle cells; actives raise or lower the signal;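 further: VCAM-1 protein level quantified by ELISA on the cells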
# [6] = read-out: Collagen III, COL3A1 (gene 1281); experiment: BSK_hDFCGF_CollagenIII: BioMAP Diversity Plus: hDFCGF Assay for Collagen III Biomarker Activity (AID 2283056); conditions: primary human foreskin fibroblasts; actives raise or lower the signal
# In short: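 Human foreskin primary fibroblasts were exposed to test chemicals for 24 h, after which collagen III was quantified by ELISA. Activity was fitted bidirectionally against DMSO as negative control and baseline.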
# [7] = read-out: Epidermal growth factor receptor (EGFR), EGFR (gene 1956); experiment: BSK_hDFCGF_EGFR: BioMAP Diversity Plus: hDFCGF Assay for Epidermal growth factor receptor (EGFR) Biomarker Activity (AID 2283057); conditions: primary human foreskin fibroblasts; actives raise or lower the signal
# In short: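 Measured by ELISA: EGFR levels on primary human foreskin fibroblasts 24 h after chemical treatment, analysed relative to DMSO with bidirectional fitting.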
# [8] = read-out: Interleukin-8 (IL8), CXCL8 (gene 3576); experiment: BSK_hDFCGF_IL8: BioMAP Diversity Plus: hDFCGF Assay for Interleukin-8 (IL8) Biomarker Activity (AID 2283058); conditions: primary human foreskin fibroblasts; actives raise or lower the signal
# In short: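 hDFCGF human dermal fibroblasts; 24 h chemical exposure; IL-8 by ELISA; bidirectional curve fit vs DMSO baseline; gain or loss of signal scored.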
# [9] = BSK_hDFCGF_Proliferation: Cell Proliferation Assessment in the BioMAP Diversity Plus: hDFCGF Assay (AID 2283059); conditions: primary human foreskin fibroblasts;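 further: curves fitted for both rise and fall of signal versus DMSO baseline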
# In short: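 Total protein read at 560 nm after 0.1% SRB staining of TCA-fixed human skin fibroblasts, […]. Activity is fitted in both directions relative to DMSO as baseline.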
# [10] = read-out: Macrophage colony-stimulating factor (MCSF), CSF1 (gene 1435); experiment: BSK_hDFCGF_MCSF: BioMAP Diversity Plus: hDFCGF Assay for Macrophage colony-stimulating factor (MCSF) Biomarker Activity (AID 2283060); conditions: primary human foreskin fibroblasts; actives raise or lower the signal
# In short: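 Human foreskin primary fibroblasts were treated with test chemical for 24 h, and M-CSF was then measured by ELISA. Data were fitted bidirectionally against DMSO as the negative control and activity baseline.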
# [11] = BSK_hDFCGF_SRB: Viability Assessment in the BioMAP Diversity Plus: hDFCGF Assay (AID 2283061); conditions: primary human foreskin fibroblasts;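 further: cells exposed to compound for 24 h before the read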
# In short: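 Human foreskin primary fibroblasts were treated with compound and assessed 24 h after dosing. Total protein was measured by sulforhodamine B staining (0.1% SRB after 10% TCA fixation, 560 nm read) as a cytotoxicity marker, with bidirectional fitting against DMSO baseline.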
# [12] = read-out: TIMP metallopeptidase inhibitor 1 (TIMP1), TIMP1 (gene 7076); experiment: BSK_hDFCGF_TIMP1: BioMAP Diversity Plus: hDFCGF Assay for TIMP metallopeptidase inhibitor 1 (TIMP1) Biomarker Activity (AID 2283062); conditions: primary human foreskin fibroblasts; actives raise or lower the signal
# In short: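 Primary human foreskin fibroblasts in the hDFCGF system were dosed with compound for 24 h, then TIMP-1 was measured by ELISA. Activity was fitted bidirectionally relative to DMSO control; parallel SRB staining assessed cytotoxicity.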
# [13] = read-out: Matrix Metallopeptidase 1 (MMP1), MMP1 (gene 4312); experiment: BSK_hDFCGF_MMP1: BioMAP Diversity Plus: hDFCGF Assay for Matrix Metallopeptidase 1 (MMP1) Biomarker Activity (AID 2283064); conditions: primary human foreskin fibroblasts; actives raise or lower the signal
# In short: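 Primary human foreskin fibroblasts exposed to chemicals for 24 h; MMP1 measured by ELISA. Cytotoxicity tracked by SRB staining in parallel cultures; bidirectional fit relative to DMSO.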
# [14] = read-out: Vascular cell adhesion molecule 1 (VCAM1), VCAM1 (gene 7412); experiment: BSK_hDFCGF_VCAM1: BioMAP Diversity Plus: hDFCGF Assay for Vascular cell adhesion molecule 1 (VCAM1) Biomarker Activity (AID 2283065); conditions: primary human foreskin fibroblasts; actives raise or lower the signal;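 on AC50: VCAM-1 protein level quantified by ELISA after 24 h chemical exposure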
# In short: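 Primary human foreskin fibroblasts (hDFCGF system) were dosed with chemical and VCAM-1 was measured by ELISA 24 h later. Bidirectional curve fitting used DMSO as negative control and activity baseline.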
# [15] = read-out: Plasminogen activator inhibitor-1 (PAI1), SERPINE1 (gene 5054); experiment: BSK_hDFCGF_PAI1: BioMAP Diversity Plus: hDFCGF Assay for Plasminogen activator inhibitor-1 (PAI1) Biomarker Activity (AID 2283066); conditions: primary human foreskin fibroblasts; actives raise or lower the signal
# In short: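 PAI-1 levels, determined by ELISA, served as the endpoint in human foreskin fibroblast cultures exposed to compound for 24 h, with DMSO as baseline.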
# [16] = read-out: Intercellular Adhesion Molecule 1 (ICAM1), ICAM1 (gene 3383); experiment: BSK_KF3CT_ICAM1: BioMAP Diversity Plus: KF3CT Assay for Intercellular Adhesion Molecule 1 (ICAM1) Biomarker Activity (AID 2283067); conditions: primary human keratinocytes with fibroblasts; actives raise or lower the signal
# In short: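 Human keratinocyte plus foreskin fibroblast primary co-culture was exposed to chemical for 24 h. ICAM-1 was then quantified by ELISA, and the data were fit bidirectionally against DMSO as the negative control and baseline.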
# [17] = read-out: Interferon-gamma inducible Protein 10 (IP10), CXCL10 (gene 3627); experiment: BSK_KF3CT_IP10: BioMAP Diversity Plus: KF3CT Assay for Interferon-gamma inducible Protein 10 (IP10) Biomarker Activity (AID 2283068); conditions: primary human keratinocytes with fibroblasts; actives raise or lower the signal
# In short: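 Human keratinocyte plus foreskin fibroblast primary co-culture exposed to test chemical for 24 h; IP-10 measured by ELISA. Concentration-response fitted bidirectionally against DMSO control as baseline.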
# [18] = BSK_KF3CT_SRB: Viability Assessment in the BioMAP Diversity Plus: KF3CT Assay (AID 2283069); conditions: primary human keratinocytes with fibroblasts;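 further: fitted for both signal gain and loss against DMSO baseline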
# In short: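 Human keratinocyte and foreskin fibroblast co-culture exposed to chemical for 24 h. Total protein measured in parallel cultures by 0.1% sulforhodamine B staining after 10% TCA fixation, read at 560 nm; bidirectional fit relative to DMSO.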
# [19] = read-out: Interleukin-1 alpha (IL1a), IL1A (gene 3552); experiment: BSK_KF3CT_IL1a: BioMAP Diversity Plus: KF3CT Assay for Interleukin-1 alpha (IL1a) Biomarker Activity (AID 2283070); conditions: primary human keratinocytes with fibroblasts; actives raise or lower the signal
# In short: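 Primary human keratinocyte plus foreskin fibroblast co-culture, dosed and measured at 24 h in 96-well plates. IL-1a level quantified by ELISA; bidirectional fit relative to DMSO.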
# [20] = read-out: Monokine induced gamma interferon (MIG), CXCL9 (gene 4283); experiment: BSK_hDFCGF_MIG: BioMAP Diversity Plus: hDFCGF Assay for Monokine induced gamma interferon (MIG) Biomarker Activity (AID 2283063); conditions: primary human foreskin fibroblasts; actives raise or lower the signal
# In short: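 ELISA read-out of MIG from primary human dermal fibroblasts 24 h post-dosing. Gain or loss of signal fitted bidirectionally, DMSO as baseline.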
structure (smiles),measurement,setting,value
CC(C)=CC1C(C(=O)OCc2coc(Cc3ccccc3)c2)C1(C)C (stereo not given),AC50,[1],20 µM (active)
same,outcome,[2],inactive
same,AC50,[3],3.97 µM (active)
same,outcome,[4],inactive
same,outcome,[5],inactive
same,AC50,[6],12.2 µM (active)
same,outcome,[7],inactive
same,outcome,[8],inactive
same,AC50,[9],15 µM (active)
same,AC50,[10],11.1 µM (active)
same,outcome,[11],inactive
same,outcome,[12],inactive
same,outcome,[13],inactive
same,outcome,[14],inactive
same,outcome,[15],inactive
same,outcome,[16],inactive
same,outcome,[17],inactive
same,outcome,[18],inactive
same,outcome,[19],inactive
COc1cc(Cl)c(OC)cc1Cl,outcome,[1],inactive
same,outcome,[2],inactive
same,outcome,[3],inactive
same,outcome,[4],inactive
same,outcome,[5],inactive
same,outcome,[6],inactive
same,outcome,[7],inactive
same,outcome,[8],inactive
same,outcome,[9],inactive
same,outcome,[10],inactive
same,outcome,[11],inactive
same,outcome,[12],inactive
same,outcome,[13],inactive
same,outcome,[14],inactive
same,outcome,[15],inactive
same,outcome,[16],inactive
same,outcome,[17],inactive
same,outcome,[18],inactive
same,outcome,[19],inactive
CC1(C)CON(Cc2ccccc2Cl)C1=O,outcome,[1],inactive
same,outcome,[2],inactive
same,outcome,[3],inactive
same,outcome,[4],inactive
same,outcome,[5],inactive
same,outcome,[6],inactive
same,outcome,[7],inactive
same,outcome,[8],inactive
same,outcome,[9],inactive
same,outcome,[10],inactive
same,outcome,[11],inactive
same,outcome,[20],inactive
same,AC50,[13],20 µM (active)
same,outcome,[14],inactive
same,outcome,[15],inactive
same,outcome,[16],inactive
same,outcome,[17],inactive
same,outcome,[18],inactive
same,outcome,[19],inactive
CCC(C)n1c(=O)[nH]c(C)c(Br)c1=O (stereo not given),outcome,[1],inactive
same,outcome,[2],inactive
same,outcome,[3],inactive
same,outcome,[4],inactive
same,outcome,[5],inactive
same,outcome,[6],inactive
same,outcome,[7],inactive
same,outcome,[8],inactive
same,outcome,[9],inactive
same,outcome,[10],inactive
same,outcome,[11],inactive
same,outcome,[12],inactive
same,outcome,[13],inactive
same,outcome,[14],inactive
same,outcome,[15],inactive
same,outcome,[16],inactive
same,outcome,[17],inactive
same,outcome,[18],inactive
same,outcome,[19],inactive
CC1(C)C(C=C(Cl)Cl)C1C(=O)OC(C#N)c1cccc(Oc2ccccc2)c1 (stereo not given),outcome,[1],inactive
same,outcome,[2],inactive
same,outcome,[3],inactive
same,outcome,[4],inactive
same,outcome,[5],inactive
same,outcome,[6],inactive
same,outcome,[7],inactive
same,outcome,[8],inactive
same,outcome,[9],inactive
same,outcome,[10],inactive
same,outcome,[11],inactive
same,outcome,[12],inactive
same,outcome,[13],inactive
same,outcome,[14],inactive
same,outcome,[15],inactive
same,outcome,[16],inactive
same,outcome,[17],inactive
same,outcome,[18],inactive
same,outcome,[19],inactive
CCOP(=O)(OCC)Oc1nc(Cl)c(Cl)cc1Cl,AC50,[1],0.297 µM (active)
same,outcome,[2],inactive
same,AC50,[3],20 µM (active)
same,outcome,[4],inactive
same,outcome,[5],inactive
same,AC50,[6],3.97 µM (active)
same,outcome,[7],inactive
same,outcome,[8],inactive
same,AC50,[9],12 µM (active)
same,AC50,[10],5.14 µM (active)
same,AC50,[11],36.3 µM (active)
same,outcome,[12],inactive
same,outcome,[13],inactive
same,AC50,[14],18.4 µM (active)
same,AC50,[15],20 µM (active)
same,outcome,[16],inactive
same,AC50,[17],19 µM (active)
same,AC50,[18],8.75 µM (active)
same,outcome,[19],inactive
CCSC(=O)N1CCCCCC1,outcome,[1],inactive
same,outcome,[2],inactive
same,outcome,[3],inactive
same,outcome,[4],inactive
same,outcome,[5],inactive
same,outcome,[6],inactive
same,outcome,[7],inactive
same,outcome,[8],inactive
same,outcome,[9],inactive
same,outcome,[10],inactive
same,outcome,[11],inactive
same,outcome,[12],inactive
same,outcome,[13],inactive
same,outcome,[14],inactive
same,outcome,[15],inactive
same,outcome,[16],inactive
same,outcome,[17],inactive
same,outcome,[18],inactive
same,outcome,[19],inactive
CCCC(=NOCC)C1=C(O)CC(CC(C)SCC)CC1=O (stereo not given),outcome,[1],inactive
same,outcome,[2],inactive
same,outcome,[3],inactive
same,outcome,[4],inactive
same,outcome,[5],inactive
same,outcome,[6],inactive
same,outcome,[7],inactive
same,outcome,[8],inactive
same,outcome,[9],inactive
same,outcome,[10],inactive
same,outcome,[11],inactive
same,outcome,[12],inactive
same,outcome,[13],inactive
same,outcome,[14],inactive
same,outcome,[15],inactive
same,outcome,[16],inactive
same,outcome,[17],inactive
same,outcome,[18],inactive
same,outcome,[19],inactive
CNC(=O)N(C)c1nnc(C(C)(C)C)s1,outcome,[1],inactive
same,outcome,[2],inactive
same,outcome,[3],inactive
same,outcome,[4],inactive
same,outcome,[5],inactive
same,outcome,[6],inactive
same,outcome,[7],inactive
same,outcome,[8],inactive
same,outcome,[9],inactive
same,outcome,[10],inactive
same,outcome,[11],inactive
same,outcome,[12],inactive
same,outcome,[13],inactive
same,outcome,[14],inactive
same,outcome,[15],inactive
same,outcome,[16],inactive
same,outcome,[17],inactive
same,outcome,[18],inactive
same,outcome,[19],inactive
CN/C(=N\[N+](=O)[O-])NCc1cnc(Cl)s1,outcome,[1],inactive
same,outcome,[2],inactive
same,outcome,[3],inactive
same,outcome,[4],inactive
same,outcome,[5],inactive
same,outcome,[6],inactive
same,outcome,[7],inactive
same,outcome,[8],inactive
same,outcome,[9],inactive
same,outcome,[10],inactive
same,outcome,[11],inactive
same,outcome,[12],inactive
same,outcome,[13],inactive
same,outcome,[14],inactive
same,outcome,[15],inactive
same,outcome,[16],inactive
same,outcome,[17],inactive
same,outcome,[18],inactive
same,outcome,[19],inactive

# From PubChem BioAssay (EPA / NIEHS)
